Bioassay records as filed in PubChem BioAssay.
Shown are actives, neighbours in structure and some others; about 11% of the full set was active somewhere.
Pf growth 48h = inhibits P. falciparum growth in the first generation, 48 h. P. falciparum luciferase growth in erythrocytes, 48 h. Potency, µM (doses to about 28.7 µM), actives largely listed as inhibitors. actives 5.9% (n = 310,000). AID 504832
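Read-out is firefly luciferase luminescence from an integrated reporter in P. falciparum, so falling signal marks reduced parasite growth. Infected erythrocytes were at 2% hematocrit and 0.1% parasitemia (final) in Albumax-supplemented RPMI 1640.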
HCV inhibitor = blocks hepatitis C virus | Potency, µM (doses to about 41.8 µM), usual class: inhibitors | actives 3.4% (n = 340,000) | Huh7.5.1 HCVcc-Cre infection, luciferase reporter, 44 h | AID 651820
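Cells seeded at 1,000/well and cultured 4 h, then compounds added followed by HCVcc-Cre virus (~0.5 moi). After 44 h further culture, luciferase substrate was added, plates held 15 min at room temperature, and luminescence read for 15 sec.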
Vaccinia mCherry = inhibitors of vaccinia virus infection (mCherry reporter signal) | Vaccinia virus mCherry reporter infection, fluorescence | Potency, µM (highest dose often 36.5 µM), most hits filed as inhibitors | actives 0.63% (n = 310,000); calls by dose curve; tested in A549 cells; note: nearly all actives have a fitted effect of over 35% in size
Pf growth 96h = inhibits malaria parasite growth, 96 h | Potency, µM (series often up to 28.7 µM), usual class: inhibitors | P. falciparum luciferase reporter growth, 96 h | actives 6.9% (n = 320,000)
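Parasite growth measured via integrated firefly luciferase reporter in P. falciparum. Infected erythrocytes at 2% hematocrit, 0.05% parasitemia final were treated 96 hours at 37 C under 5% CO2, and luminescence was read.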
Vaccinia Venus = inhibitors of vaccinia virus (Venus reporter) | Vaccinia virus Venus reporter expression, fluorescence | Potency, µM (doses to about 36.5 µM), actives largely listed as inhibitors | actives 0.46% (n = 330,000); calls by dose curve; tested in A549 cells; note: nearly all actives have a fitted effect of over 30% in size
NS1 inh = blocks influenza NS1 protein function. Potency, µM (highest dose often 46.1 µM). actives 0.4% (n = 270,000). AID 2326; calls by dose curve; note: actives are rising curves; nearly all actives have a fitted effect of over 50% in size
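A cell-based growth assay was used: compounds that relieve NS1-induced slow growth of budding yeast raise OD600. Assay medium was yeast nitrogen base with ammonium sulphate and -URA supplement, pH 6.0, with 2% galactose.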
Each line names hits and unclear results; the compound was inactive in the other large screens; ! = not active in a repeat. Unless noted, calls come from the whole dose curve; as a rule, active = well fitted inhibition curve with a large enough effect; inconclusive = small, poorly fitted or top-dose-only effect, or another doubt; inactive = no such curve, though single readings can be large or run the other way.

S=c1[nH]nc(CN2CCCC2)n1Cc1ccccc1	none (no result: NS1 inh)
O=C(NCCOc1cccnc1)C1CCC(=O)N(Cc2ccccc2F)C1 (configuration not stated)	none (no result: Vaccinia mCherry, Vaccinia Venus)
C#Cc1ccc([C@H]2C=C(C(=O)OCC=C)O[C@@H](OCC)[C@@H]2CCCO)cc1	Pf growth 96h inconclusive
N#Cc1nc(COc2ccc(-c3ccccc3)cc2)oc1NCCCN1CCOCC1	Pf growth 48h inconclusive, HCV inhibitor inconclusive, Pf growth 96h inconclusive, Vaccinia Venus inconclusive
Cc1noc(C)c1COc1ccc(C(=O)OCC(=O)OC(C)(C)C)cc1	none (no result: NS1 inh)
COc1ccc(CNC(=O)c2cc3c(=O)n4cccc(C)c4nc3n(CC3CCCO3)c2=N)cc1 (configuration not stated)	Pf growth 48h inconclusive, Pf growth 96h 5.2µM (no result: Vaccinia mCherry, Vaccinia Venus)
CCOC(=O)N1CCN(C(=S)Nc2ccc3nc(N4CCN(CC)CC4)cc(C)c3c2)CC1	Pf growth 48h inconclusive
C=CCn1c(SCC(=O)NCC2CCCO2)nc2scc(-c3ccccc3)c2c1=O (configuration not stated)	Pf growth 48h inconclusive, HCV inhibitor inconclusive
COc1ccc(CCN2CC(C(=O)NCC(=O)Nc3ccc(F)c(F)c3)CC2=O)cc1OC (configuration not stated)	Pf growth 96h inconclusive (no result: NS1 inh)
CCC(=O)c1ccc(OCC(O)Cn2cnc3ccccc32)cc1 (configuration not stated)	HCV inhibitor inconclusive, Pf growth 96h 1.85µM, Vaccinia Venus inconclusive (no result: Vaccinia mCherry)
O=C(CSc1ccc(Br)cc1)Nc1ccccc1Oc1ccccc1	Pf growth 96h inconclusive
CN(C)C=NC(=O)c1cc(C(=O)c2ccc(Cl)cc2)c[nH]1	HCV inhibitor inconclusive
Cc1ccc(-c2nnc(Nc3ccc(Cl)c(Cl)c3)c3ccccc23)cc1S(=O)(=O)NCCO	Vaccinia mCherry inconclusive (no result: Pf growth 48h, HCV inhibitor, Pf growth 96h, NS1 inh)
CCSc1ccc([C@@H]2[C@H]3C(=O)N(CC)C(=O)[C@H]3[C@]3(C(=O)OC)CCCCN23)cc1	Pf growth 48h 4.1µM, Pf growth 96h 4.7µM (no result: NS1 inh)
Cc1cc(C)nc(NC(N)=NC(C)c2ccccc2)n1 (configuration not stated)	Pf growth 48h 15µM, Vaccinia mCherry inconclusive, Pf growth 96h inconclusive, Vaccinia Venus inconclusive
O=C(NC(=S)N1CCc2ccccc21)c1ccccc1Cl	none
C(=N/n1c2ccccc2c2ccccc21)/c1ccco1	HCV inhibitor 8.91µM, Vaccinia Venus inconclusive (no result: Vaccinia mCherry, Pf growth 96h)
COc1ccc(-c2cc(C(=O)N3CC(C)CC(C)C3)c3ccccc3n2)cc1OC (configuration not stated)	Pf growth 48h inconclusive, HCV inhibitor inconclusive, Pf growth 96h 10.4µM (no result: NS1 inh)
O=C(c1ccco1)N1CCN(Cc2c(Cl)cccc2Cl)CC1	Pf growth 96h 2.6µM (no result: Vaccinia mCherry, Vaccinia Venus)
CCS(=O)(=O)N1CCC(C(=O)NCc2ccccn2)CC1	Pf growth 96h inconclusive
Cc1ccc(N(C)C(=O)c2cnn(-c3ccccc3)c2C)c(C)c1	Pf growth 48h 5.22µM, Pf growth 96h 5.22µM
CC1Cc2[nH]c(=S)[nH]c(=O)c2C(C)O1 (configuration not stated)	none (no result: Pf growth 48h, HCV inhibitor, Pf growth 96h, NS1 inh)
Cc1c(-c2ccccc2)[n+](=O)c(-c2ccco2)c(C)n1[O-]	Pf growth 96h 5.22µM (no result: Vaccinia mCherry, Vaccinia Venus)
CCSc1nc(C2CC2)cc(-c2ccco2)c1C#N	HCV inhibitor inconclusive (no result: Vaccinia mCherry, Pf growth 96h)
CCOc1ccccc1C(=O)NCc1ccc2c(c1)CCN2C(=O)c1ccccc1	Vaccinia mCherry inconclusive (no result: Pf growth 48h, HCV inhibitor, Pf growth 96h, NS1 inh)
COc1ccc(N=C(C)C2=C(O)COC2=O)cc1	Pf growth 96h 0.33µM (no result: Pf growth 48h, Vaccinia mCherry)
C[C@]12CCC(=O)C=C1CC[C@@H]1[C@@H]2[C@@H](O)C[C@@]2(C)[C@H]1CC[C@]2(O)C(=O)COC(=O)CCC(=O)O	Pf growth 48h 13µM!, Pf growth 96h 12µM!
CC(C)(C)NC(=O)Cn1cc(C#N)c2cc(Br)ccc21	Pf growth 48h 5.9µM (no result: Vaccinia mCherry, Pf growth 96h, Vaccinia Venus)
Cc1[nH]c2ccccc2c(=O)c1SC(F)(F)C(F)C(F)(F)F (configuration not stated)	Pf growth 48h 0.828µM, Pf growth 96h 3.29µM (no result: Vaccinia mCherry)
CC(=O)c1cccc(NS(=O)(=O)c2ccc(N/C=C\C(=O)c3ccc(F)cc3)cc2)c1	Pf growth 48h inconclusive, HCV inhibitor 11µM, Pf growth 96h inconclusive, Vaccinia Venus inconclusive (no result: Vaccinia mCherry)
CCCCNC(=O)c1c(N)n(/N=C/c2ccccn2)c2nc3ccccc3nc12	Pf growth 96h 1.47µM, NS1 inh inconclusive (no result: HCV inhibitor, Vaccinia mCherry, Vaccinia Venus)
COc1ccc(-c2noc(N3CCC(C(=O)N(C)c4ccccc4)CC3)n2)cc1	Pf growth 48h inconclusive, HCV inhibitor 11.2µM, Vaccinia Venus inconclusive
N[C@@H]1CC[C@@]2(O)[C@H]3Cc4ccc(O)c5c4[C@@]2(CCN3CC2CC2)C1O5 (some centres not stated)	none (no result: Pf growth 48h, Pf growth 96h, NS1 inh)
CCCCn1c(NC(=O)C2CCCCC2)nc2ccccc21	Pf growth 48h inconclusive, HCV inhibitor 13µM, Vaccinia Venus inconclusive (no result: Vaccinia mCherry, Pf growth 96h)
CCOc1ccc(C2=C(C=Nc3c(C)n(C)n(-c4ccccc4)c3=O)C(c3ccc(F)cc3)c3ccccc3O2)cc1 (configuration not stated)	Pf growth 96h 0.294µM (no result: Pf growth 48h)
CCOC(=O)Nc1ccc2c(c1)N(C(=O)CNC)c1ccccc1CC2	none (no result: Vaccinia mCherry, Vaccinia Venus)
O=C1NC[C@H](Cc2ccc(O)cc2)N(C[C@@H]2CCCN2C[C@H](Cc2ccc(O)cc2)N2C[C@H](Cc3ccccc3)N(CC3CCCCCC3)C(=O)C2=O)C1=O	none (no result: Pf growth 48h, HCV inhibitor, Pf growth 96h, NS1 inh)
O=C(Nc1ccc(OC(F)(F)F)cc1)C1CCCN(C(=O)c2ccc(Cl)cc2)C1 (configuration not stated)	Pf growth 48h inconclusive, HCV inhibitor 7.9µM, Pf growth 96h inconclusive (no result: Vaccinia mCherry, Vaccinia Venus, NS1 inh)
CCn1cc(C(=O)O)c(=O)c2cc(S(=O)(=O)N(C)C)ccc21	none (no result: Vaccinia mCherry, Vaccinia Venus)
CC(=O)Nc1ccc(S(=O)(=O)NCC(=O)NCCc2ccc(S(N)(=O)=O)cc2)cc1	Pf growth 96h 0.83µM (no result: NS1 inh)
COc1ccc(-c2nnc3n2N=C(C)CS3)cc1	none (no result: Vaccinia mCherry, Vaccinia Venus)
CC(=O)Oc1c(C)c(OC(C)=O)c2c(c1C(C)=O)OC1CC(=O)C(C(C)=O)=C(O)C21C (configuration not stated)	Pf growth 48h 8.28µM, Pf growth 96h 11.7µM, Vaccinia Venus inconclusive
Cc1cc(C)cc(NC(=O)C2CCCN(c3nnc(-n4c(C)ccc4C)s3)C2)c1 (configuration not stated)	none (no result: Pf growth 48h, HCV inhibitor, Pf growth 96h, NS1 inh)
CCOC(=O)c1[nH]c(CN2CCN(c3ccc(OC)cc3)CC2)c(C(=O)OCC)c1C	Pf growth 48h 9.3µM, Vaccinia mCherry inconclusive, Pf growth 96h 6.6µM
COc1ccc(C(CNC(=O)CCNC(=O)c2ccccc2Cl)N2CCCC2)cc1 (configuration not stated)	Pf growth 96h inconclusive (no result: Vaccinia mCherry, Vaccinia Venus, NS1 inh)
O=c1[nH]nc(Sc2ncnc3sccc23)n1CCc1ccccc1	Pf growth 48h 10µM, Pf growth 96h 9.3µM (no result: Vaccinia mCherry, Vaccinia Venus)
COc1ccc(CN2CC(=O)N(c3ccc(Cl)cc3)C2=S)cc1OC	Pf growth 48h 13µM, Pf growth 96h inconclusive
